According to a collection of fitness landscapes (doi:10.1126/science.1257360):
In all, about 140,000 sequences were measured (“enrichment ratio after two sorts for PhoP signalling”: median about 0, highest 2% from about 11 on). The sample as a whole holds a higher share of the highest values than the screen did.

B1: PhoQ; a variant is named by its letters at X, in order, P23837 (parent)
chain: MKKLLRLFFPLSLRVRFLLATAAVVLVLSLAYGMVALIGYSVSFDKTTFRLLRGESNLFYTLAKWENNKLHVELPENIDKQSPTMTLIYDENGQLLWAQRDVPWLMKMIQPDWLKSNGFHEIEADVNDTSLLLSGDHSIQQQLQEVREDDDDAEMTHSVAVNVYPATSRMPKLTIVVVDTIPVELKSSYMVWSWFIYVLSANLLLVIPLLWVAAWWSLRPIEALAKEVRELEEHNRELLNPATTRELTSLVRNLNRLLKSERERYDKYRTTLTDLTHSLKTPLXXLQXXLRSLRSEKMSVSDAEPVMLEQISRISQQIGYYLHRASMRGGTLLSRELHPVAPLLDNLTSALNKVYQRKGVNISLDISPEISFVGEQNDFVEVMGNVLDNACKYCLEFVEISARQTDEHLYIVVEDDGPGIPLSKREVIFDRGQRVDTLRPGQGVGLAVAREITEQYEGKIVAGESMLGGARMEVIFGRQHSAPKDE

Variants of: B1
Test: enrichment ratio after two sorts for PhoP signalling (ratio (wild type AVST 3.29)); higher = more functional
Conditions: with PhoP (E. coli)

Variant | enrichment ratio
VTSC | ≤ 0.25
QCKT | ≤ 0.25
MFMN | ≤ 0.25
YQKV | ≤ 0.25
GKEW | ≤ 0.25
KSQI | ≤ 0.25
TLQI | 14.7
KAQI | ≤ 0.25
VMGP | ≤ 0.25
DKIR | ≤ 0.25
PQLM | ≤ 0.25
KNVL | ≤ 0.25
EARA | ≤ 0.25
FQWE | 1.71
LTME | ≤ 0.25
SHME | ≤ 0.25
NHME | ≤ 0.25
AAME | 30.8
THME | 49
TDME | 11.5
AAMY | ≤ 0.25
AHME | 12.2
ATME | 7.5
AIME | 1.65

Variant | enrichment ratio
AAPE | ≤ 0.25
TDVE | ≤ 0.25
YSHD | ≤ 0.25
PTCC | ≤ 0.25
MPHN | ≤ 0.25
RHYV | ≤ 0.25
TAVD | ≤ 0.25
SIIF | 0.435
MTIV | ≤ 0.25
MTTM | 18.5
FCVM | ≤ 0.25
MTRM | ≤ 0.25
FEVM | 11.6
LTVM | ≤ 0.25
GTVM | 36.9
MTIM | 25.3
MTTD | ≤ 0.25
YTVM | ≤ 0.25
MKTM | ≤ 0.25
FEVA | ≤ 0.25
FLDD | ≤ 0.25
FDRW | ≤ 0.25
VFHM | ≤ 0.25
MSQP | ≤ 0.25

Variant | enrichment ratio
KNYG | ≤ 0.25
GLAL | 12.9
HEGM | ≤ 0.25
IQVM | ≤ 0.25
SLVM | 2.29
SQVM | 19.6
HEVA | ≤ 0.25
SEVM | 18.7
SAVM | 4.22
SCVM | 8.76
HEVM | 24.4
PLAL | ≤ 0.25
GYAL | ≤ 0.25
LWIF | ≤ 0.25
NFST | ≤ 0.25
PYQI | ≤ 0.25
GTRE | ≤ 0.25
SHDG | 1.66
GIVM | 3.78
MEVM | 12.9
MTPM | ≤ 0.25
MTVA | ≤ 0.25
ITVM | ≤ 0.25
MAVM | ≤ 0.25

Variant | enrichment ratio
LNVM | ≤ 0.25
NEVM | 7.03
KYVM | ≤ 0.25
MTVM | 12.8
STVM | 16.3
GNVM | 22.8
WVID | ≤ 0.25
KGWL | ≤ 0.25
GFAY | ≤ 0.25
QNPQ | ≤ 0.25
VYSV | ≤ 0.25
IADP | ≤ 0.25
TERG | ≤ 0.25
EIGI | ≤ 0.25
GLTC | ≤ 0.25
GDSM | 2.79
GLCK | ≤ 0.25
GLTA | ≤ 0.25
GLSM | 12.3
GLSF | 4.58
GLVM | 16.2
GLTI | 11.7
GLWM | ≤ 0.25
RFTN | ≤ 0.25

Variant | enrichment ratio
RWLE | ≤ 0.25
LIDA | ≤ 0.25
LWYT | ≤ 0.25
VRCA | ≤ 0.25
SCQC | ≤ 0.25
TMMD | ≤ 0.25
KMMN | ≤ 0.25
TMSQ | 13.5
MMSA | ≤ 0.25
TMGK | ≤ 0.25
DMMN | ≤ 0.25
TMMS | 14.5
DMSA | ≤ 0.25
TMMN | 11.5
TMSA | 15.1
TMMW | ≤ 0.25
TMSR | ≤ 0.25
FINQ | ≤ 0.25
DCDV | ≤ 0.25
ECGF | ≤ 0.25
EREC | ≤ 0.25
TNHL | ≤ 0.25
WDRM | ≤ 0.25
KETS | ≤ 0.25

Variant | enrichment ratio
RLAR | ≤ 0.25
DGIV | ≤ 0.25
KMLV | ≤ 0.25
FDFL | ≤ 0.25
TMMG | 23.4
DMSI | ≤ 0.25
TMVG | ≤ 0.25
TMTG | 3.06
TMGG | 15.7
TMWG | ≤ 0.25
TMMV | 4.75
TMWT | ≤ 0.25
TMSK | ≤ 0.25
TMSI | 14.2
TMMT | 22.9
MMMT | ≤ 0.25
IFIA | ≤ 0.25
IGQM | ≤ 0.25
PWGS | ≤ 0.25
AYGE | ≤ 0.25
THGQ | ≤ 0.25
LATF | ≤ 0.25
VFAS | ≤ 0.25
ESNS | ≤ 0.25

Variant | enrichment ratio
PACG | ≤ 0.25
ITYK | ≤ 0.25
HKVF | ≤ 0.25
KKSE | ≤ 0.25
ILEH | ≤ 0.25
TMHQ | 15.4
TMWQ | ≤ 0.25
DMQF | ≤ 0.25
TMQF | 16.1
TMWH | ≤ 0.25
TMHP | ≤ 0.25
MPHD | ≤ 0.25
PCPI | ≤ 0.25
GGFW | ≤ 0.25
ESEG | ≤ 0.25
PDQD | ≤ 0.25
VWER | ≤ 0.25
MRPD | ≤ 0.25
SKPL | ≤ 0.25
SKTI | 14.2
SKTS | 3.33
SKCL | 11.8
SKCK | ≤ 0.25
SKKL | ≤ 0.25

Variant | enrichment ratio
SKMV | 14.3
SKMI | 4.44
SKTA | 0.276
SKAV | 4.49
SKCI | 16.6
SKCS | 6.51
VFSR | ≤ 0.25
FRTG | ≤ 0.25
PMFK | ≤ 0.25
FGSI | ≤ 0.25
VKKE | ≤ 0.25
PRSV | ≤ 0.25
SKMT | 10.8
SKKI | ≤ 0.25
SKCE | 5.46
SKCT | 14.2
SKCA | 11.7
SKPY | ≤ 0.25
SKCY | 16.7
SKAT | 5.34
SKKQ | ≤ 0.25
SKHP | ≤ 0.25
SKMQ | 13.1
SKPI | ≤ 0.25

Variant | enrichment ratio
DRIT | ≤ 0.25
DNWQ | ≤ 0.25
SKCF | 13.8
SKCV | 12.3
MKCF | ≤ 0.25
SKIV | 4.99
SKHF | ≤ 0.25
SKFW | ≤ 0.25
IRSK | ≤ 0.25
GTMP | ≤ 0.25
NADQ | ≤ 0.25
FFYQ | ≤ 0.25
QPYQ | ≤ 0.25
RGYQ | ≤ 0.25
YTYQ | ≤ 0.25
TGYQ | 15.9
QTYQ | 4.58
QGYQ | 13.9
KSYQ | ≤ 0.25
QEYQ | 30.4
STYQ | ≤ 0.25
NGYQ | ≤ 0.25
TTYQ | 11.4
DEAF | ≤ 0.25

Variant | enrichment ratio
WEER | ≤ 0.25
ADHC | ≤ 0.25
NYMN | ≤ 0.25
WKDT | ≤ 0.25
EGGF | ≤ 0.25
WIPQ | ≤ 0.25
IQYQ | ≤ 0.25
TQYD | 3.43
TQYQ | 27.1
TGDI | ≤ 0.25
WKRD | ≤ 0.25
KGIQ | ≤ 0.25
FVAT | ≤ 0.25
FVAA | ≤ 0.25
TVAN | 16.9
SPAN | ≤ 0.25
TVAG | 17.8
PVAA | ≤ 0.25
NVAT | ≤ 0.25
TVAT | 16.8
PVAG | ≤ 0.25
NVAG | ≤ 0.25
NVAN | ≤ 0.25
TVAA | 20.7

Variant | enrichment ratio
RYVN | ≤ 0.25
RYKH | ≤ 0.25
MFLN | ≤ 0.25
RRDC | ≤ 0.25
MLNF | ≤ 0.25
SHAN | ≤ 0.25
THAN | 13.2
TVMT | 12.2
PVMT | ≤ 0.25
TVAS | 14.3
FVAS | ≤ 0.25
NVAS | ≤ 0.25
NHAN | ≤ 0.25
KCMT | ≤ 0.25
PEFN | ≤ 0.25
PTTH | 1.43
DIRA | ≤ 0.25
HQWG | ≤ 0.25
AHSS | ≤ 0.25
ANSS | 12.7
AGSS | 11.2
AGSK | 0.857
NGSS | ≤ 0.25
ADSS | ≤ 0.25

Variant | enrichment ratio
AQSS | 11.7
ANSR | ≤ 0.25
AKSS | 8.3
LTKW | ≤ 0.25
FSPG | ≤ 0.25
VPLL | ≤ 0.25
NLEV | ≤ 0.25
EVYR | ≤ 0.25
QKGY | ≤ 0.25
YAYC | ≤ 0.25
NGYC | ≤ 0.25
FFYC | ≤ 0.25
KAYC | ≤ 0.25
QGYC | 13.7
TGYC | 13.2
RGYC | ≤ 0.25
QTYC | 0.887
TAYC | 11.3
KTHY | ≤ 0.25
GMIR | 1.56
TGTT | 11.2
NPLD | ≤ 0.25
SLDR | ≤ 0.25
TAGG | 3.74

Variant | enrichment ratio
VTSS | ≤ 0.25
YGPF | ≤ 0.25
MAMI | 8.98
YWML | ≤ 0.25
PNML | ≤ 0.25
WIML | ≤ 0.25
ANML | 13
TTML | 28.8
QEML | ≤ 0.25
NEML | 0.665
AGML | 16.1
APML | ≤ 0.25
NIML | 6.63
AEML | 14.4
HMSC | ≤ 0.25
RRES | ≤ 0.25
YPTI | ≤ 0.25
IDRY | ≤ 0.25
